# According to PubChem BioAssay (Tox21):
# Unmarked numbers belong to inactive results. Active and inactive are the calls of the source. The call rests on the fitted dose curve; in most records, active means well fitted activation curve with a large enough effect in the repeat runs; inconclusive means weak or mixed curves; inactive means flat fitted curve, though single readings scatter.
# Biological target: KiSS-1 receptor (Homo sapiens) (UniProt Q969F8)
# Assay: Human kisspeptin (KISS1R) small molecule agonists, calcium flux assay in KISS1R-HEK293 cells (AID 1920064)
# Conditions: KISS1R-HEK293, calcium flux fluorescence, agonist; series mostly up to 76.8 µM; activation: at the top concentration
# Excerpt: National Center for Advancing Translational Sciences [NCATS]
# Division of Preclinical Innovation [DPI]
# U.S. Environmental Protection Agency [EPA]
# National Institutes of Environmental Health Sciences [NIEHS]
# National Toxicology Program [NTP]
# U.S. Food and Drug Administration [FDA]
# Kisspeptin and its receptor KISS1R play key roles in mammalian reproduction due to their involvement in the onset of puberty and control of the hypothalamic-pituitary-gonadal axis such as regulates GnRH release from the hypothalamus. The kisspeptin/KISS1R system also plays a direct role in peripheral organs (including the ovary, testis, uterus, and placenta) and is implicated in reproductive diseases such as miscarriage and polycystic ovary syndrome (PCOS). Abnormal KISS1R activity is associated with abnormal puberty, infertility, endometriosis, and hormone-dependent tumors. The KISS1 receptor (KISS1R, also called GPR54), a G-protein-coupled receptor (GPCR), acts (through phospholipase C) to increase intracellular inositol trisphosphate and then release intracellular calcium stores. Cell-based KISS1R-HEK293 assay is using HEK293 cells that have been genetically engineered to express the human KISS1R, which activity can be measured by calcium signaling. A compound/drug can activate (agonist) KISS1R that can be monitored by levels of intracellular calcium.
# KISS1R-HEK293 cells developed by Codex Corp contain human KISS1R gene, which was stably integrated into HEK 293 cells. The compound activation can be detected by fluorescence intensity via calcium flux assay. This cell line has been used to screen the Tox21 10K compound library to identify agonists of KISS1R.
# KISS1R-Hek293 cells were dispensed at 1500 cells/4uL/well in 1536-well black wall/clear bottom plates using a multidrop dispenser. After the assay plates were incubated at a 37 C/5% CO2 incubator for 18 hours, 4 microL of Calcium Dye Solution was added to each well. The plates were incubated at 37 C for 1 hour. And then 23 nL of compounds dissolved in DMSO, positive controls, or DMSO only was transferred to the assay plate by a pin tool station. The fluorescence intensity in the plates was measured using FDSS 7000EX kinetic plate reader with a filter set of Ex/Em=480/540 for 3 min at 1 sec intervals. Each test compound was measured at 15 concentrations and in triplicates.
# On the % scale 0 is the no-effect control and ±100 the full control effect.
# Sequence of KiSS-1 receptor (Homo sapiens) (Q969F8 whole entry, looked up): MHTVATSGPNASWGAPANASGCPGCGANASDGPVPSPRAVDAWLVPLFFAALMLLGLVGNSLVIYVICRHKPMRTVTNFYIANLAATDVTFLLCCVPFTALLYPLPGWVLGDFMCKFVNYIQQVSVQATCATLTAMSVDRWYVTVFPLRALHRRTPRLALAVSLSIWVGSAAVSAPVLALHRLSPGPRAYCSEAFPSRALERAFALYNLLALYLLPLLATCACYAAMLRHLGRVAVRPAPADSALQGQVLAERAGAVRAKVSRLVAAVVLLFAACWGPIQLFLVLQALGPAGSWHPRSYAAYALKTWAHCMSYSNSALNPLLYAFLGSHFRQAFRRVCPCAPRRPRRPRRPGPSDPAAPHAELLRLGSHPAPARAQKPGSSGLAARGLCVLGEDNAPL
Compound,Potency,activation
c1ccc2ncccc2c1,inactive,–
CC(C)(O)Cc1ccccc1,–,0.436%
CCCCCCCCSCCO,–,5.23%
CC(C)(CO)[C@@H](O)C(=O)NCCC(=O)O,–,2.39%
c1cnc2cc3c(cc2n1)C1CNCC3C1,–,20.4% [at 35.3 µM]
CCCCC(CC)COC(=O)CCCCCCCC(=O)OCC(CC)CCCC (stereo not given),–,2.77%
COc1ccc(N=[N+]([O-])c2ccc(OC)cc2)cc1,–,-2.48%
CCCCCCOC(=O)C(C)CC (stereo not given),–,0.711%
Nc1nc(=O)n([C@@H]2O[C@H](CO)[C@@H](O)[C@@H]2F)cc1I,–,-0.704% [at 35.3 µM]
CC(C)=C1CC[C@@H](C)CC1=O,–,-8.87%
CCc1cccc(CC)c1NC(=O)C(=O)O,–,0.796%
Nc1cc(=O)[nH]c(N)n1,–,0.805% [at 35.3 µM]
C=CC(C)CCC=C(C)C (stereo not given),–,-0.617%
Cc1cccc(C)c1NC(=O)CN1CCCCCC1,–,6.66% [at 35.3 µM]
O=C(O)CC(=O)O,–,-0.559%
Cc1cc(C)cc(OCC2CNC(=O)O2)c1 (stereo not given),–,-1.54% [at 35.3 µM]
CCCCOCCOCCOC(=O)CCCCC(=O)OCCOCCOCCCC,–,8.1%
C=C(C)[C@H]1CC=C(C)CC1,–,-0.577%
CC(C(=O)O)c1cccc(C(=O)c2ccccc2)c1 (stereo not given),inactive,–
CC(CO)Oc1ccccc1 (stereo not given),–,0.995%

Compound,Potency,activation
C[C@H]1C[C@H](O)c2ccsc2S1(=O)=O,–,-1.09% [at 35.3 µM]
CCCCCCCCS(=O)(=O)Cl,–,0.0492%
C=CCCC,–,-1.85%
CCC(C)CO (stereo not given),inactive,–
COC(OC)C(C)c1ccccc1 (stereo not given),–,0.319%
O=C(O)/C=C/c1ccccc1,–,2.43%
CCCCCCCCCCCCCC,–,-1.36%
CC(C)CCCCCCc1ccc(O)cc1,inactive,–
C1CCSC1,–,-2.19%
C=CCOc1cc(Cl)ccc1C(=O)NCCN(CC)CC,–,-0.657% [at 35.3 µM]
CC(O)C(C)O (stereo not given),–,-0.267%
c1cc(C(c2ccc(OCC3CO3)cc2)C(c2ccc(OCC3CO3)cc2)c2ccc(OCC3CO3)cc2)ccc1OCC1CO1 (stereo not given),inactive,–
CCCCCCCCCCCCCCCCBr,–,1.03% [at 15.8 µM]
CC(C)CC=O,–,1%
CC(=O)/C=C/C1C(C)=CCCC1(C)C (stereo not given),–,-0.308%
CCOC(OCC)C(=O)c1ccccc1,–,0.152%
O=S(=O)(O)CCS,inactive,–
CC1=CC(=O)[C@H]2C[C@@H]1C2(C)C,–,-3.24%
CCO[Si](OCC)(OCC)c1ccccc1,–,-0.999%
CC(C)(O)C#CC(C)(C)O,–,-0.331%
